Several values for one entry are separate records, joined by “and”; a condition that tells them apart may be missing. Identical values can stand only once. In all, about 16,000 compounds went through this assay and about 2,600 (16%) were called active. Not shown: some 20% with an inconclusive outcome. Only a sample is shown. Values without a mark were called inactive. Calls follow the shape of the dose curve; as a rule, active = well fitted curve in the direction sought with a large enough effect; inconclusive = small, poorly fitted or top-dose-only effect, or effect the other way; inactive = no such curve, though single readings can be large or run the other way.
These molecules were tested against Cytochrome P450 2D6 (Homo sapiens) (UniProt P10635) (assay: Cytochrome panel assay with activity outcomes). Settings: recombinant CYP, pro-luciferin dealkylation, luminescence, p450-cyp2d6; series mostly up to 57.1 µM; activity, negative = inhibition: at the top concentration.
Sequence of Cytochrome P450 2D6 (Homo sapiens) (P10635 whole entry, looked up): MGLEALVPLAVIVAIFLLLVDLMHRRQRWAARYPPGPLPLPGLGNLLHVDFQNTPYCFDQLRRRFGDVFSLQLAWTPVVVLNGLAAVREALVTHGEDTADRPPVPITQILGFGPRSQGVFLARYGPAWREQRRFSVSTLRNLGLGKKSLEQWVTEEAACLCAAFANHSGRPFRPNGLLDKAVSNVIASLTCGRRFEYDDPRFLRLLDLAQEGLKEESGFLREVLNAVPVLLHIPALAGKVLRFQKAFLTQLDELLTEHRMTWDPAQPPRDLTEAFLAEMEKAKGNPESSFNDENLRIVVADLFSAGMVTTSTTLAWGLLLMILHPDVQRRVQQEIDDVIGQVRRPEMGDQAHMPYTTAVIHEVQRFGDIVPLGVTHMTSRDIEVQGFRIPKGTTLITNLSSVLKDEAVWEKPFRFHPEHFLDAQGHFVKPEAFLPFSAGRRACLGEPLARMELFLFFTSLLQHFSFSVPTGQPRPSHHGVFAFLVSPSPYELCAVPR
% is scaled to controls: 0 for no effect and ±100 for the full control effect.

| Compound | activity, negative = inhibition | AC50 |
| --- | --- | --- |
| Cc1nc(SCC(=O)Nc2ccc(N3CCOCC3)cc2)nc(C)c1C | 14.7% | – |
| c1ccc(CSc2nnc(-c3sccc3-n3cccc3)o2)cc1 | – | 14.1 µM (active) |
| O=C(O)/C=C(/C(=O)O)[C@]12CCN3CC4=CCO[C@@H]5CC(=O)N[C@@H]1[C@H]5[C@H]4C[C@H]32 | -1.84% [at 11.4 µM] | – |
| O=C(CCc1ccccc1)NNC(=S)NC(=O)c1ccccc1 | -21.2% | – |
| CC(C)CCN1C(=O)c2ccc(-c3nc4ccccc4c(=O)o3)cc2C1=O | 16.9% | – |
| CCOC(=O)CSc1nc2c(cnn2-c2ccc(C)cc2)c(=O)[nH]1 | 7.23% | – |
| CCCCn1nnnc1SCC(=O)N1CCCC1 | 1.31% | – |
| CCOC(=O)C1CCCN(C(=O)CCn2nc(-c3ccccc3)ccc2=O)C1 (configuration not stated) | -20.7% | – |
| CCN(CC)CCN1C(=O)c2cccc3cc(N)cc(c23)C1=O | -3.81% [at 11.4 µM] | – |
| O=C(O)CCC(=O)N1CCOc2ccc(Cl)cc21 | 7.6% | – |
| CC(=O)NCCNc1nc(-c2ccccc2C(F)(F)F)nc2ccccc12 | – | 3.98 µM (active) |
| CCOc1ccc(Cc2nc(C)c(CC(=O)N3CCOCC3)c(=O)[nH]2)cc1 | – | inactive |
| Cc1nc2cnc(N3CCN(C)CC3)nc2n(C)c1=O | 12% | – |
| Cc1ccc(NCCC(=O)c2ccc(Cl)c(Cl)c2)cc1 | -27.8% | – |
| CS(=O)(=O)Nc1cccc(-c2nc(NCCN3CCOCC3)c3ccccc3n2)c1 | -16.5% | – |
| COc1ccccc1COC(=O)Nc1c(C)nn(C)c1Cl | 13.3% | – |
| COc1ccc2sc3ccccc3c(=O)c2c1OC | -15.6% | – |
| COc1ccc(NC(=O)N2CCCC3(CCNCC3)C2)cc1 | 3.65% | – |
| Cn1c(=S)c2[nH]c(SCCN3C(=O)c4ccccc4C3=O)nc2n(C)c1=O | 2.46% [at 11.4 µM] | – |
| CN1[C@@H](CC(=O)c2ccccc2)CCC[C@@H]1C[C@@H](O)c1ccccc1 | – | 0.251 µM (active) |
| CN1CCN(c2ncc3nc(-c4cccs4)c(=O)n(-c4ccccc4)c3n2)CC1 | 0.142% | – |

| Compound | activity, negative = inhibition | AC50 |
| --- | --- | --- |
| O=C(O)c1c2ccccc2cc2ccccc12 | -2.31% | – |
| Cc1ccc(NC(=O)/C(=C/c2cccc([N+](=O)[O-])c2)NC(=O)C2CCCCC2)c(C)c1 | -22.1% | – |
| COc1ccccc1-c1nc(N(C)Cc2ccco2)c2ccccc2n1 | – | 1 µM (active) |
| CC(=O)N1CCC2(CCCN(C(=O)Nc3cccc(F)c3)C2)CC1 | -3.24% | – |
| O=C1NC(=S)N/C1=C/c1cccc([N+](=O)[O-])c1O | 0.452% | – |
| NC(=O)C[C@H](NC(=O)Cc1ccc(O)cc1O)C(=O)O | 5.57% | – |
| c1ccc(CNc2ccnc(-c3ccc4c(c3)OCO4)n2)cc1 | – | 1.58 µM (active) |
| Cc1ccc(S(=O)(=O)Nc2nc3ccccc3nc2N2CCc3ccccc3C2)cc1 | -14.3% | – |
| O=S(=O)(c1ccccc1)c1cnn2c(C(F)(F)F)cc(-c3ccccc3)nc12 | -7.85% | – |
| NC(=O)CN1CCN(c2nc(-c3ccc(F)cc3)cs2)CC1 | -6.06% | – |
| CN1CCN(c2ccc([N+](=O)[O-])cc2C(=O)N2CCOCC2)CC1 | 14.8% | – |
| Cc1c(C(=O)Nc2cccc(C(F)(F)F)c2)oc2ccc(S(=O)(=O)N3CCOCC3)cc12 | -8.55% | – |
| CCOC(=O)C1CCCN(C/C=C/c2ccccc2[N+](=O)[O-])C1 (configuration not stated) | – | 0.0708 µM (active) |
| O=C(O)CCNc1ncnc2nc[nH]c12 | 9.14% [at 11.4 µM] | – |
| Cc1cc2nnc(SCC(=O)OC(C)C)n2c2ccccc12 | -7.14% | – |
| CS(=O)(=O)N1CCC2(CCN(c3cccc(-c4ccccc4)c3)CC2)CC1 | 18.6% | – |
| Cc1cccn2c(/C=N/OCc3cccc(F)c3)c(-c3ccc(Cl)cc3)nc12 | -23.8% | – |
| COc1ccc(N(C)S(=O)(=O)c2ccc3c(c2)CCC(=O)N3)cc1 | -12.3% | – |
| Cn1cc([N+](=O)[O-])c(C(=O)Nc2cc(Oc3cccnc3)cc([N+](=O)[O-])c2)n1 | – | 12.6 µM (active) |
| O=C1C[C@@H](O)[C@@H](O)[C@H]2[C@@H]3C(=O)N(Cc4ccccc4)C(=O)[C@@H]3CC[C@H]12 | -0.874% [at 11.4 µM] and 9.9% [at 11.4 µM] | – |
| O=S(=O)(/N=C(\Sc1ccccc1)c1ccccc1)c1ccc(Cl)cc1 | -7.46% | – |

| Compound | activity, negative = inhibition | AC50 |
| --- | --- | --- |
| O=C(CSCc1c(Cl)cccc1Cl)NCc1cccnc1 | – | 15.8 µM (active) |
| CN(C)c1nc(-c2ccccc2C(F)(F)F)nc2ccccc12 | – | 10 µM (active) |
| Cc1ccc(-c2nc3ccccc3s2)cc1NC(=O)c1cc(-n2cnnc2)ccc1Cl | -3.13% | – |
| COc1ccc(N2CCN(C(=S)Nc3cc(C)ccc3C)CC2)cc1 | -18.8% | – |
| Clc1ccccc1OCCCCN1CCCC1 | – | 11.2 µM (active) |
| CC(=O)c1cccc(NC(=O)CSCc2ccccc2)c1 | – | 14.1 µM (active) |
| COc1ccc2c(c1)c(CC(=O)N1CCOCC1)c(C)n2C(=O)c1ccc(Cl)cc1 | 0.728% | – |
| O=C(COc1ccc(-c2ccccc2)cc1)N/N=C/c1ccccc1Br | -26.4% | – |
| Cc1cc(SCC(=O)c2ccccc2)nc(SCC(=O)c2ccccc2)n1 | 7.93% | – |
| C=CC[C@H](N)C(=O)O | 1.56% | – |
| CC(C)C[C@H](NC(=O)[C@@H]1O[C@H]1C(=O)O)C(=O)NCCCCN=C(N)N | 13.8% | – |
| CCc1cc(C(=O)NNC(=S)NCC2CCCO2)cs1 (configuration not stated) | -2.56% | – |
| c1ccc(C(c2ccccc2)N2CC[C@@]3(CCCNC3)C2)cc1 | – | 15.8 µM (active) |
| Cn1cccc1C(=O)N1CCC2(CCCN(Cc3ccc(C#N)cc3)C2)CC1 | -1.96% | – |
| CCCn1nc2cc(C(=O)NCCCCc3ccccc3)ccc2c1OCC | – | 7.94 µM (active) |
| Cc1ccc2nc(SCc3nnc(-c4ccccc4[N+](=O)[O-])o3)c(C#N)cc2c1 | -4.06% | – |
| c1ccc(Nc2ncnc3ccc(-c4ccc5c(c4)OCO5)cc23)cc1 | – | 0.126 µM (active) |
| CN(C)C(=O)c1ccc(-c2nc(Nc3ccccc3)c3ccccc3n2)cc1 | -14.8% | – |
| CO[C@@H]1COC(=O)C/C=C\[C@@H](C)COC(=O)[C@H](COCc2ccccc2)NC(=O)C/C=C\[C@H]1C | 10.2% [at 11.4 µM] | – |
| COc1ccc(NC(=O)c2cc(S(=O)(=O)N3CCS(=O)(=O)CC3)ccc2Cl)cc1 | 8.12% | – |
